# From PubChem
# LASV entry inh = qHTS for Inhibitors of binding or entry into cells for Lassa Virus; Lassa virus pseudotype entry inhibition, cell reporter; Potency, µM (highest dose often 37.9 µM), inactives show at the highest dose activity change, negative = inhibition, most hits filed as inhibitors; actives 1.2% (n = 300,000); AID 540256, 2011; calls by dose curve; tested in HEK293 cells; also: potency is read from the fitted curve at half-maximal effect; % is scaled to controls: 0 for no effect and ±100 for the full control effect; nearly all actives have a fitted effect of over 50% in size
# VACV mCherry inh = qHTS for Stage-Specific Inhibitors of Vaccinia Orthopoxvirus: mCherry Reporter Primary qHTS. actives 0.63% (n = 310,000). Potency, µM (top dose mostly 36.5 µM), without a hit: at the highest dose activity change, negative = inhibition, most hits filed as inhibitors. AID 720579, 2013. Vaccinia virus mCherry reporter infection, fluorescence; calls by dose curve; tested in A549 cells; also: potency is read from the fitted curve at half-maximal effect; % is scaled to controls: 0 for no effect and ±100 for the full control effect; nearly all actives have a fitted effect of over 35% in size
# Marburg entry inh = qHTS for inhibitors of binding or entry into cells for Marburg Virus; Marburg virus pseudotyped entry inhibition, cell reporter; Potency, µM (doses to about 37.8 µM), for the others: at the highest dose activity change, negative = inhibition, actives largely listed as inhibitors; actives 1.8% (n = 300,000); AID 540276, 2011; calls by dose curve; tested in HEK293 cells; also: potency is read from the fitted curve at half-maximal effect; % is scaled to controls: 0 for no effect and ±100 for the full control effect
# Cycloheximide cs = Cycloheximide Counterscreen for Small Molecule Inhibitors of Shiga Toxin | AID 2314, 2010 | cell reporter, cycloheximide protein synthesis inhibition counterscreen | max response, % | actives 12% (n = 300,000); in the data active = max response mostly above about 13%, no sharp cut-off; inactive = mostly below about 14%; also: read at 38.3 µM for the half of the compounds with a filed dose; 0% is about no effect
# Shiga inhibitor = A qHTS for Small Molecule Inhibitors of Shiga Toxin; actives 9.2% (n = 290,000); inhibition, % at 38.7 µM; Vero cells, Shiga toxin protein synthesis inhibition reporter; in the data active = inhibition mostly above about 28%, no sharp cut-off; inactive = mostly below about 43%; also: 0% is about no effect
# VACV Venus inh = qHTS for Stage-Specific Inhibitors of Vaccinia Orthopoxvirus: Venus Reporter Primary qHTS; actives 0.46% (n = 330,000); Vaccinia virus Venus reporter expression, fluorescence; AID 720580, 2013; Potency, µM (doses to about 36.5 µM), without a hit: top-dose activity change, negative = inhibition, actives largely listed as inhibitors; calls by dose curve; tested in A549 cells; also: potency is read from the fitted curve at half-maximal effect; % is scaled to controls: 0 for no effect and ±100 for the full control effect; nearly all actives have a fitted effect of over 30% in size
# * marks the source's active call; other numbers are inactive results; i = inactive; ? = inconclusive; . = not tested or not shown; [ ] = dose if it differs, or a comment. The full list was thinned out, with hits kept by preference.
SMILES,LASV entry inh,VACV mCherry inh,Marburg entry inh,Cycloheximide cs,Shiga inhibitor,VACV Venus inh
CCOc1ccc(S(=O)(=O)NCCC(=O)OC(C)C(=O)N2CCc3ccccc32)cc1 (stereo unspecified),-3%,.,?,6,-10,.
CCOc1ccc(NC(=O)CN2C(=O)CSC(C)C2=O)cc1 (stereo unspecified),-23%,i,27%,41*,113*,0%
CN(C)C(=O)CSc1cnc2ccccc2n1,-4%[46.1 µM],i,-1%[46.1 µM],4,14,-13%
COc1ccc(-c2nc3ccccc3s2)cc1,.,.,.,16*,18,.
Cc1cccn2cc(-c3ccccc3)nc12,?,-13%,?,52*,64*,-10%
S=C(NCc1ccccn1)NN=Cc1ccccn1,13µM*,0%,?,.,.,?
c1ccc(-c2csc(N3CCN(c4ccccn4)CC3)n2)cc1,-3%,-18%,17%,31*,78*,-9%
CCCc1nnc(NC(=O)c2nc(S(=O)(=O)Cc3ccc(C)cc3)ncc2Cl)s1,?,-14%,-2%[46.1 µM],30*,44*,-10%
CN1CCC(=O)N([C@H](CN=[N+]=[N-])c2ccccc2)CC1,.,-23%,.,23*,20*,0%
Cc1ccc(C2NNC(=O)C2NC(=O)c2ccccc2)cc1 (stereo unspecified),11%,.,?,39*,33*,-19%
COc1ccc(CCNC(=O)Cc2c(C)c3cc4c(C(C)(C)C)coc4c(C)c3oc2=O)cc1OC,-8%[46.1 µM],-29%,-14%[46.1 µM],.,.,-22%
Fc1ccc(NC(=S)N2CCCc3ccccc32)cc1,-14%,-13%[1.46 µM],11%,10,51*,?
CCCNC(=O)Nc1ccsc1C(=O)OC,1%[46.1 µM],i,6%[46.1 µM],-2,31,-6%
Cc1cc(NC(=O)c2coc(=O)c(Br)c2)ccc1C(C)C,2%,-7%,?,95*,108*,-2%
C=CCc1cccc(/C=N/NC(=O)c2ccccc2OC)c1O,-8%,.,?,30*,135*,.
COC(=O)c1cn(CCOc2ccccc2OC)c2ccccc12,-17%,-26%,?,1,26,?
Cc1cnc(SCC2CCCO2)nc1C1CCCN(C(=O)C2=NNC(=O)CC2)C1 (stereo unspecified),.,-15%,.,.,.,-13%
N#Cc1ccsc1NC(=O)COC(=O)c1ccc(NC(N)=O)cc1,?,26%,?,41*,92*,34%
CC(C)(C)c1csc(NC(=O)C2=COCCO2)n1,-26%,-5%,27%[46.1 µM],.,.,-7%
O=C(NC1CCSC1=O)c1ccccc1 (stereo unspecified),-3%,.,?,1,-17,.
CCN1CCN(c2oc(COc3ccc(-c4ccccc4)cc3)nc2C#N)CC1,-20%,?,-16%,20*,2,?
Cc1ccc(S(=O)(=O)NC(CC(C)C)C(=O)N2CCC(C)CC2)cc1 (stereo unspecified),.,i,.,17,16,-11%
O=C(NC(=S)Nc1ccc(S(=O)(=O)N2CCCC2)cc1)c1cccs1,-16%,i,4%,13,0,-14%
Cc1ccc(N2CCN(c3ccc(C)cc3)C2c2cccnc2)cc1,?,-16%,?,19*,38,-21%
CN1C(=O)CC(c2ccccc2)Nc2ccccc21 (stereo unspecified),4%,-6%,3%,3,27,-11%
SMILES,LASV entry inh,VACV mCherry inh,Marburg entry inh,Cycloheximide cs,Shiga inhibitor,VACV Venus inh
CCN(CC)c1ccc(C(=C2C=CC(=[N+](CC)CC)C=C2)c2ccccc2)cc1,0.56µM*,?,?,-20,-25,2µM*
Fc1ccc(/C=N/Nc2nnnn2-c2ccccc2)cc1,-24%,i,?,-2,-6,-7%
Cc1ccccc1NC(=O)Cn1cc(S(=O)(=O)c2ccccc2)c(=O)c2ccccc21,16%[46.1 µM],-6%,7%[46.1 µM],.,.,-2%
Cc1ccc(NC(=O)C2(C)CCN2C(=O)CCC2CCCC2)cc1C (stereo unspecified),.,i,.,.,.,-13%
Cc1ccc(NC(=O)Cn2cccc2)c(Br)c1,14%,-13%,?,14,45*,-4%
Cc1cc(C)c(/C=C/c2onc(C)c2S(=O)(=O)N2CCC(C(=O)NCCc3ccccc3)CC2)c(C)c1,11%[46.1 µM],-3%[7.34 µM],.,.,.,-6%[7.34 µM]
O=c1cc(-c2ccco2)oc2ccccc12,11%[46.1 µM],-14%,22%[46.1 µM],.,.,-13%
Cc1nn(-c2ccccc2)nc1CNS(C)(=O)=O,5%,-7%,12%[14.2 µM],2,-7,1%
COCC(=O)Nc1cc(C(=O)N2CCCC2c2nccs2)c2c(c1)nc(-c1ccncc1)n2C (stereo unspecified),.,-12%,.,.,.,-4%
CCN(CC)CCCNC(=O)c1ccc(OCC(=O)Nc2ccccc2C(F)(F)F)c(OC)c1,?,i,11µM*,5,-5,-17%
COc1ccccc1OCC(=O)N1CCCC(Nc2ccc(C)c(C)c2)C1 (stereo unspecified),-13%,i,0%,8,-34,-17%
CCOc1ccc(CCNC(=O)c2ccc(=O)[nH]c2)cc1OCC,.,.,.,-2,-2,.
CNS(=O)(=O)c1cn(CC(=O)NCc2ccccc2OC)cc1S(=O)(=O)NC,17%[46.1 µM],i,-20%[46.1 µM],4,-15,-3%
O=C(CSc1nnc(NC(=O)c2ccc(F)cc2F)s1)NC1CCCC1,-28%,-4%,-3%[46.1 µM],22*,28,-7%
NC(=O)c1ccsc1NC(=O)COC(=O)C1CC2CCCC(C1)C2=O (stereo unspecified),?,9%,4%[46.1 µM],14*,5,-9%
CC(C)[C@@H](OCc1ccccc1)[C@H](C)C=NO[C@H](C)c1cn([C@@H]2COC[C@@H]2O)nn1,.,.,-6%[14.2 µM],.,.,.
COc1ccc(-c2cc(C)no2)cc1S(=O)(=O)NC(C)C,-5%[46.1 µM],-16%,.,.,.,-8%
COc1ccc(-n2c(C)cc(/C=C3\C(=O)NN(c4ccccc4)C3=O)c2C)cc1,8%,-6%,17%,39*,50*,-6%
CN(C(=O)c1cccc(Nc2ccc(-c3ccc4c(c3)OCCO4)nn2)c1)C1CCCCC1,14µM*,.,?,53*,64*,?
COc1ccc(NC(=O)C23CCC(C)(C(=O)O2)C3(C)C)cc1 (stereo unspecified),13%,-1%,10%,7,22,-7%
CCc1cc2c(nc1CC)CCN(CCC(C)=NO[C@H](C)c1cn([C@H](CO)Cc3ccccc3)nn1)C2,.,.,-16%[14.2 µM],.,.,.
C=C(C)C(=O)Nc1cccc(C2=NOC3(C2)C[C@@H](C(N)=O)N(C(=O)CCCCC)C3)c1 (stereo partly specified),.,i,.,-4,-1,-16%
CC(C)CC1c2[nH]c3ccccc3c2CCN1CCCn1cccn1 (stereo unspecified),11µM*,?,4.5µM*,-2,-7,12%
CCN1CCN(C(c2cccc(OC)c2OC)c2nnnn2Cc2ccco2)CC1 (stereo unspecified),3%,-5%,0%[46.1 µM],-2,-7,-2%
O=C(O)c1ccccc1C(=O)c1ccc(Cl)cc1,.,.,.,-1,-4,.
COc1ccc(C(=O)Nc2ccccc2C(N)=O)cc1,-1%,.,25%,27*,94*,.
